{"source": "PubChem BioAssay AID1159580", "about": "(chemical genetic matrix, 2015)", "assay": "chemical genetic growth profiling, strain panel (AID 1159580);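 further: tested at 20 µM; growth read once vehicle control cultures reached saturation at 30 °C; 1 = growth at the plate median or of vehicle wells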", "details": "S. cerevisiae deletion strains, growth OD", "note": "Hit rate of the full screen: of about 5,500 compounds, about 2,000 (36%) were called active. Another 18% or so got no clear call; they are omitted. Some of the results follow. Unmarked numbers belong to inactive results. No stated cut-off is given here; in the data, active means normalized growth mostly below about 0.91 (no sharp cut-off); inconclusive means no clear call, values can overlap the other calls; inactive means mostly above about 0.92.", "data": [{"smiles": "COc1ccc(-c2coc3c(OC)c(OC)ccc3c2=O)cc1", "values": [{"measurement": "normalized growth", "setting": "locus YBR021W, strain FUR4, stronger effect = lower value", "value": "0.728 (active)"}, {"measurement": "normalized growth", "setting": "locus YBR229C, strain ROT2, stronger effect = lower value", "value": 0.996}, {"measurement": "normalized growth", "setting": "locus YCL029C, strain bik1, stronger effect = lower value", "value": 0.998}, {"measurement": "normalized growth", "setting": "locus YDL035C, strain GPR1, stronger effect = lower value", "value": 0.963}, {"measurement": "normalized growth", "setting": "locus YDL074C, strain BRE1, stronger effect = lower value", "value": 0.917}, {"measurement": "normalized growth", "setting": "locus YDL101C, strain DUN1, stronger effect = lower value", "value": 0.969}, {"measurement": "normalized growth", "setting": "locus YDL134C, strain PPH21, stronger effect = lower value", "value": 0.924}, {"measurement": "normalized growth", "setting": "locus YDL185W, strain tfp1, stronger effect = lower value", "value": 1.01}, {"measurement": "normalized growth", "setting": "locus YDL192W, strain arf1, stronger effect = lower value", "value": 0.997}, {"measurement": "normalized growth", "setting": "locus YDR101C, strain arx1, stronger effect = lower value", "value": 0.985}, {"measurement": "normalized growth", "setting": "locus YDR162C, strain NBP2, stronger effect = lower value", "value": 0.875}, {"measurement": "normalized growth", "setting": "locus YDR318W, strain mcm21, stronger effect = lower value", "value": 0.988}, {"measurement": "normalized growth", "setting": "locus YDR388W, stronger effect = lower value", "value": 1}, {"measurement": "normalized growth", "setting": "locus YDR502C, strain sam2, stronger effect = lower value", "value": 0.986}, {"measurement": "normalized growth", "setting": "locus YEL061C, strain CIN8, stronger effect = lower value", "value": 0.986}, {"measurement": "normalized growth", "setting": "locus YER110C, stronger effect = lower value", "value": 1.01}, {"measurement": "normalized growth", "setting": "locus YER155C, strain BEM2, stronger effect = lower value", "value": 0.988}, {"measurement": "normalized growth", "setting": "locus YER167W, strain BCK2, stronger effect = lower value", "value": 0.974}, {"measurement": "normalized growth", "setting": "locus YGL078C, strain dbp3, stronger effect = lower value", "value": 1}, {"measurement": "normalized growth", "setting": "locus YGL086W, strain mad1, stronger effect = lower value", "value": 0.958}, {"measurement": "normalized growth", "setting": "locus YGL248W, strain PDE1, stronger effect = lower value", "value": 0.957}, {"measurement": "normalized growth", "setting": "locus YGR135W, strain pre9, stronger effect = lower value", "value": 0.968}, {"measurement": "normalized growth", "setting": "locus YGR229C, strain SMI1, stronger effect = lower value", "value": "0.787 (active)"}, {"measurement": "normalized growth", "setting": "locus YGR252W, strain gcn5, stronger effect = lower value", "value": 0.82}, {"measurement": "normalized growth", "setting": "locus YHR030C, strain SLT2, stronger effect = lower value", "value": 0.984}, {"measurement": "normalized growth", "setting": "locus YHR079C, strain IRE1 (second series), stronger effect = lower value", "value": 1.01}, {"measurement": "normalized growth", "setting": "locus YHR094C, strain hxt1, stronger effect = lower value", "value": 1.01}, {"measurement": "normalized growth", "setting": "locus YHR129C, strain ARP1, stronger effect = lower value", "value": 0.983}, {"measurement": "normalized growth", "setting": "locus YHR200W, strain rpn10, stronger effect = lower value", "value": 1.01}, {"measurement": "normalized growth", "setting": "locus YIL066C, strain RNR3, stronger effect = lower value", "value": 0.925}, {"measurement": "normalized growth", "setting": "locus YIL073C, strain SPO22, stronger effect = lower value", "value": 0.99}, {"measurement": "normalized growth", "setting": "locus YIL125W, strain kgd1, stronger effect = lower value", "value": 1}, {"measurement": "normalized growth", "setting": "locus YIR030C, strain dcg1, stronger effect = lower value", "value": 0.998}, {"measurement": "normalized growth", "setting": "locus YJL095W, strain BCK1, stronger effect = lower value", "value": 0.838}, {"measurement": "normalized growth", "setting": "locus YJL134W, strain LCB3, stronger effect = lower value", "value": 0.995}, {"measurement": "normalized growth", "setting": "locus YJL168C, strain set2, stronger effect = lower value", "value": 1.01}, {"measurement": "normalized growth", "setting": "locus YJL187C, strain SWE1 (second series), stronger effect = lower value", "value": 0.957}, {"measurement": "normalized growth", "setting": "locus YJR043C, strain POL32, stronger effect = lower value", "value": 0.899}, {"measurement": "normalized growth", "setting": "locus YJR075W, strain HOC1, stronger effect = lower value", "value": 0.95}, {"measurement": "normalized growth", "setting": "locus YKL009W, strain mrt4, stronger effect = lower value", "value": 0.988}, {"measurement": "normalized growth", "setting": "locus YKL068W, stronger effect = lower value", "value": 1}, {"measurement": "normalized growth", "setting": "locus YKL085W, strain MDH1 (second series), stronger effect = lower value", "value": 0.994}, {"measurement": "normalized growth", "setting": "locus YKL085W, strain MDH1, stronger effect = lower value", "value": 0.994}, {"measurement": "normalized growth", "setting": "locus YKR001C, strain vps1, stronger effect = lower value", "value": 0.948}, {"measurement": "normalized growth", "setting": "locus YLR039C, strain RIC1, stronger effect = lower value", "value": 0.907}, {"measurement": "normalized growth", "setting": "locus YLR058C, strain SHM2, stronger effect = lower value", "value": 0.974}, {"measurement": "normalized growth", "setting": "locus YLR102C, strain apc9, stronger effect = lower value", "value": 1.01}, {"measurement": "normalized growth", "setting": "locus YLR262C, strain YPT6, stronger effect = lower value", "value": 0.906}, {"measurement": "normalized growth", "setting": "locus YLR268W, strain sec22, stronger effect = lower value", "value": 0.953}, {"measurement": "normalized growth", "setting": "locus YLR330W, strain CHS5, stronger effect = lower value", "value": 0.972}, {"measurement": "normalized growth", "setting": "locus YLR342W, strain FKS1 (second series), stronger effect = lower value", "value": 0.912}, {"measurement": "normalized growth", "setting": "locus YLR371W, strain rom2, stronger effect = lower value", "value": 1.01}, {"measurement": "normalized growth", "setting": "locus YLR418C, strain cdc73, stronger effect = lower value", "value": 0.879}, {"measurement": "normalized growth", "setting": "locus YML016C, strain PPZ1, stronger effect = lower value", "value": 0.993}, {"measurement": "normalized growth", "setting": "locus YML032C, strain rad52, stronger effect = lower value", "value": 0.995}, {"measurement": "normalized growth", "setting": "locus YML124C, strain tub3, stronger effect = lower value", "value": 0.997}, {"measurement": "normalized growth", "setting": "locus YMR078C, strain ctf18, stronger effect = lower value", "value": 1.02}, {"measurement": "normalized growth", "setting": "locus YMR223W, strain ubp8, stronger effect = lower value", "value": 1.01}, {"measurement": "normalized growth", "setting": "locus YMR263W, strain SAP30, stronger effect = lower value", "value": 0.931}, {"measurement": "normalized growth", "setting": "locus YMR307W, strain GAS1, stronger effect = lower value", "value": 0.834}, {"measurement": "normalized growth", "setting": "locus YNL067W, strain RPL9B, stronger effect = lower value", "value": 0.941}, {"measurement": "normalized growth", "setting": "locus YNL128W, strain TEP1, stronger effect = lower value", "value": 0.973}, {"measurement": "normalized growth", "setting": "locus YNL153C, strain GIM3, stronger effect = lower value", "value": 0.955}, {"measurement": "normalized growth", "setting": "locus YNL233W, strain BNI4, stronger effect = lower value", "value": 0.884}, {"measurement": "normalized growth", "setting": "locus YNL250W, strain rad50, stronger effect = lower value", "value": 1.03}, {"measurement": "normalized growth", "setting": "locus YNL271C, strain bni1, stronger effect = lower value", "value": 0.997}, {"measurement": "normalized growth", "setting": "locus YNL298W, strain CLA4, stronger effect = lower value", "value": 0.997}, {"measurement": "normalized growth", "setting": "locus YNL307C, strain MCK1, stronger effect = lower value", "value": 0.96}, {"measurement": "normalized growth", "setting": "locus YNL322C, strain KRE1, stronger effect = lower value", "value": 0.98}, {"measurement": "normalized growth", "setting": "locus YNR052C, strain pop2, stronger effect = lower value", "value": 1.01}, {"measurement": "normalized growth", "setting": "locus YOL012C, strain htz1", "value": 1.11}, {"measurement": "normalized growth", "setting": "locus YOL147C, strain pex11, stronger effect = lower value", "value": 0.989}, {"measurement": "normalized growth", "setting": "locus YOR061W, strain CKA2, stronger effect = lower value", "value": 0.995}, {"measurement": "normalized growth", "setting": "locus YOR069W, strain VPS5, stronger effect = lower value", "value": 0.998}, {"measurement": "normalized growth", "setting": "locus YOR136W, strain idh2, stronger effect = lower value", "value": 1}, {"measurement": "normalized growth", "setting": "locus YOR144C, strain elg1, stronger effect = lower value", "value": 0.994}, {"measurement": "normalized growth", "setting": "locus YOR184W, strain ser1, stronger effect = lower value", "value": 0.917}, {"measurement": "normalized growth", "setting": "locus YOR316C, strain cot1, stronger effect = lower value", "value": 1}, {"measurement": "normalized growth", "setting": "locus YPL055C, strain LGE1, stronger effect = lower value", "value": 0.888}, {"measurement": "normalized growth", "setting": "locus YPR119W, strain clb2, stronger effect = lower value", "value": 1.02}, {"measurement": "normalized growth", "setting": "locus YPR141C, strain kar3, stronger effect = lower value", "value": 1}, {"measurement": "normalized growth", "setting": "locus YPR163C, strain tif3, stronger effect = lower value", "value": 0.999}, {"measurement": "normalized growth", "setting": "locus YPR167C, strain met16, stronger effect = lower value", "value": 1}, {"measurement": "normalized growth", "setting": "strain wtn01, stronger effect = lower value", "value": 0.988}]}]}
